Experimental data: publication PMC5700166

target: T1, GST-Nv-NF-kB (Ser allele) (Nematostella vectensis, UniProt A7UNT2 2-411); assay: protein-binding microarray (PBM); PBM: ~300 nM protein, 6 mM HEPES pH 7.8, 80 mM KCl, 0.5 mM EDTA, 0.5 mM EGTA, 6% glycerol, 35 ng/ul poly-dIdC, 1% milk, 1 h, room temperature; Ap Aiptasia and Nv Nematostella (sea anemones) / Co Capsaspora / Aq Amphimedon (sponge) / Dm Drosophila / Hu human; RHD is the Rel homology domain; high values mean tight binding; conditions: dsDNA, one strand shown
T1 sequence: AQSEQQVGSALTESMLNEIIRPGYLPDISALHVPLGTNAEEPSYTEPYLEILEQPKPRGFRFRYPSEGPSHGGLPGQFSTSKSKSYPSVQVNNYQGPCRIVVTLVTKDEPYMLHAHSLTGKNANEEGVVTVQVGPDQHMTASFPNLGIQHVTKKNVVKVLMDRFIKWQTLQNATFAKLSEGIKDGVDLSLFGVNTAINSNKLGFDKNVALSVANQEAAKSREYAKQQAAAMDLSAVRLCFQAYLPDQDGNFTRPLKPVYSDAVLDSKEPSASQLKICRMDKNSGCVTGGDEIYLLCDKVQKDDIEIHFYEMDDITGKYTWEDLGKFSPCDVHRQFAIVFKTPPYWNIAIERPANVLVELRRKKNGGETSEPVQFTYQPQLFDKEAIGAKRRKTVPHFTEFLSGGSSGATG

| Sequence | binding signal [z-score] |
| --- | --- |
| CCGATTAACATCAGGGGCTTACCTGATGTTAATCGGGTCTTGATTCGCTTGACGCTGCTG | 3.61 |
| CCGATTAACATCAGGCATCCCCCTGATGTTAATCGGGTCTTGATTCGCTTGACGCTGCTG | 4.92 |
| CCGATTAACATCACCCCCCCCCCTGATGTTAATCGGGTCTTGATTCGCTTGACGCTGCTG | 5.24 |
| CCGATTAACATCAGAAATGCCCCTGATGTTAATCGGGTCTTGATTCGCTTGACGCTGCTG | 3.44 |
| CCGATTAACATCACGCATCCCCCTGATGTTAATCGGGTCTTGATTCGCTTGACGCTGCTG | 6.09 |
| CCGATTAACATCAGGGGGTTCACTGATGTTAATCGGGTCTTGATTCGCTTGACGCTGCTG | 4.69 |
| CCGATTAACATCATACTTCCCCATGATGTTAATCGGGTCTTGATTCGCTTGACGCTGCTG | 6.52 |
| CCGATTAACATCAAGGGGGGGGGTGATGTTAATCGGGTCTTGATTCGCTTGACGCTGCTG | 4.84 |
| CCGATTAACATCACGGGGTTTTCTGATGTTAATCGGGTCTTGATTCGCTTGACGCTGCTG | 5.22 |
| CCGATTAACATCAAAATTCCCGTTGATGTTAATCGGGTCTTGATTCGCTTGACGCTGCTG | 6.44 |
| CCGATTAACATCAGGGGGAACACTGATGTTAATCGGGTCTTGATTCGCTTGACGCTGCTG | 6.37 |
| CCGATTAACATCACATACCTACCTGATGTTAATCGGGTCTTGATTCGCTTGACGCTGCTG | 1.21 |
| CCGATTAACATCAAGGGGGGACTTGATGTTAATCGGGTCTTGATTCGCTTGACGCTGCTG | 4.99 |
| CCGATTAACATCAGGGCATGCCCTGATGTTAATCGGGTCTTGATTCGCTTGACGCTGCTG | 1.33 |
| CCGATTAACATCAAAAGCCCCCCTGATGTTAATCGGGTCTTGATTCGCTTGACGCTGCTG | 4.86 |
| CCGATTAACATCATTTTACCTTGTGATGTTAATCGGGTCTTGATTCGCTTGACGCTGCTG | 3.39 |
| CCGATTAACATCACCCCCCCCCGTGATGTTAATCGGGTCTTGATTCGCTTGACGCTGCTG | 5.34 |
| CCGATTAACATCAAGGAATTCCCTGATGTTAATCGGGTCTTGATTCGCTTGACGCTGCTG | 6.37 |
| CCGATTAACATCATGGGGGGGAATGATGTTAATCGGGTCTTGATTCGCTTGACGCTGCTG | 4.89 |
| CCGATTAACATCACAAATACCCCTGATGTTAATCGGGTCTTGATTCGCTTGACGCTGCTG | 4.74 |

| Sequence | binding signal [z-score] |
| --- | --- |
| CCGATTAACATCAGGGGGGGAGATGATGTTAATCGGGTCTTGATTCGCTTGACGCTGCTG | 4.31 |
| CCGATTAACATCAGGTATTTCCATGATGTTAATCGGGTCTTGATTCGCTTGACGCTGCTG | 1.6 |
| CCGATTAACATCACTAATCCCCCTGATGTTAATCGGGTCTTGATTCGCTTGACGCTGCTG | 6.57 |
| CCGATTAACATCAGGAACCCCCCTGATGTTAATCGGGTCTTGATTCGCTTGACGCTGCTG | 5.44 |
| CCGATTAACATCAATACCCCCCCTGATGTTAATCGGGTCTTGATTCGCTTGACGCTGCTG | 4.49 |
| CCGATTAACATCAGGGGGAACAATGATGTTAATCGGGTCTTGATTCGCTTGACGCTGCTG | 6.27 |
| CCGATTAACATCACAGAAACCCCTGATGTTAATCGGGTCTTGATTCGCTTGACGCTGCTG | 4.97 |
| CCGATTAACATCATCCCCCCCCATGATGTTAATCGGGTCTTGATTCGCTTGACGCTGCTG | 4 |
| CCGATTAACATCAAAAATGCCCCTGATGTTAATCGGGTCTTGATTCGCTTGACGCTGCTG | 6.13 |
| CCGATTAACATCACGTGGGGCGTTGATGTTAATCGGGTCTTGATTCGCTTGACGCTGCTG | 1.01 |
| CCGATTAACATCACAGAGTCCCCTGATGTTAATCGGGTCTTGATTCGCTTGACGCTGCTG | 6.04 |
| CCGATTAACATCACCGCTTCCCTTGATGTTAATCGGGTCTTGATTCGCTTGACGCTGCTG | 1.69 |
| CCGATTAACATCAAGGGACTTCCTGATGTTAATCGGGTCTTGATTCGCTTGACGCTGCTG | 5.97 |
| CCGATTAACATCAGAAAAATCCCTGATGTTAATCGGGTCTTGATTCGCTTGACGCTGCTG | 5.14 |
| CCGATTAACATCAGGGAAAGGGATGATGTTAATCGGGTCTTGATTCGCTTGACGCTGCTG | 3.11 |
| CCGATTAACATCAGGGGATATAATGATGTTAATCGGGTCTTGATTCGCTTGACGCTGCTG | 6.48 |
| CCGATTAACATCATTTCCGGAAATGATGTTAATCGGGTCTTGATTCGCTTGACGCTGCTG | 1.02 |
| CCGATTAACATCAGGGGGAGTTATGATGTTAATCGGGTCTTGATTCGCTTGACGCTGCTG | 6.11 |
| CCGATTAACATCAAGGGGGGGATTGATGTTAATCGGGTCTTGATTCGCTTGACGCTGCTG | 6.32 |
